Source: PubChem BioAssay (Tox21)
Results filed as inconclusive are left out. Activity calls are given as the source filed them. Unless noted, calls come from the whole dose curve; as a rule, active = well fitted curve in the direction sought with a large enough effect in the repeat runs; inconclusive = weak or mixed curves; inactive = no such curve, though single readings can be large; an effect the other way counts as inactive or inconclusive.

Assays:
[1] = qHTS assay to identify small molecule agonists of the TGF-beta/Smad signaling pathway - cell viability counter screen (AID 1346829); note: top concentration of the series differs between compounds; nearly all actives have a fitted effect of over 45% in size
Summary of the method: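 After overnight seating at 37 C and 5% CO2, reporter cells got compounds for 5 hr and FRET substrate for 2 hr; cell viability then came from CellTiter-Glo luminescence.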

[2] = qHTS assay to identify small molecule agonists of the TGF-beta/Smad signaling pathway (AID 1346859; active = well fitted activation curve with a large enough effect in the signal ratio in the repeat runs, not every such curve was filed as active; the % refers to the signal ratio; note: series mostly up to about 77 µM)
Summary of the method: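 Dual-wavelength fluorescence (460/530 nm emission) quantified beta-lactamase expression under the Smad binding element in HEK 293T cells following 5 hr compound treatment at 37 C.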

[3] = molecular target: Thyrotropin-releasing hormone receptor (Homo sapiens) (UniProt P34981); test: qHTS assay to identify small molecule antagonists of the thyrotropin-releasing hormone receptor (TRHR) signaling pathway (AID 1346877; active = well fitted inhibition curve with a large enough effect in the repeat runs, not every such curve was filed as active; note: series mostly up to about 51 µM)
Thyrotropin-releasing hormone receptor (Homo sapiens), sequence (P34981 whole entry, looked up): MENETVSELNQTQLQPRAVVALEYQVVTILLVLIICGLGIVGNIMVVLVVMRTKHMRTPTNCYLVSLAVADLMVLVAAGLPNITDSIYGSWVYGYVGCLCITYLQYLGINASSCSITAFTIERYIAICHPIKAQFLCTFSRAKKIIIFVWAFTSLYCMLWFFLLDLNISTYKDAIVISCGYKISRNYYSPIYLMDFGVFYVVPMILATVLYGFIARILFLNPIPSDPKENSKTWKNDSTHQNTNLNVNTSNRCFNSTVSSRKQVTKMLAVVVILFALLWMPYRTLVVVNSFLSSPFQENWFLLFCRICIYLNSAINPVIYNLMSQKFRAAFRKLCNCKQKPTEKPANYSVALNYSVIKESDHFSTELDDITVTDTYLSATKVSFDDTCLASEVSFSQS
Summary of the method: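 Screening used HEK293 cells engineered with TRHR, with a brief 5 min room-temperature compound exposure preceding addition of TRH to 1 nM. The read-out was kinetic calcium-dye fluorescence, concentration-response from 15 doses in triplicate.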

[4] = Human pregnane X receptor (PXR) small molecule agonists, qHTS cell viability counter screen (AID 1346977); note: nearly all actives have a fitted effect of over 50% in size
Summary of the method: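 HepG2 cells stably carrying the PXR-Luc reporter are cultured with 5% charcoal-stripped FBS and treated with compounds for 24hr. CellTiter-Fluor is added at 23hr and fluorescence is read after 1hr.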

[5] = Caspase-3/7 induction in HepG2 cells by small molecules, qHTS assay (AID 1346978); note: nearly all actives have a fitted effect of over 15% in size
Summary of the method: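 Wild-type HepG2 cells (2,000/well) were settled 5 h at 37 C, 5% CO2, then exposed to compounds in DMSO for 17 h. Caspase-3/7 activity was read by luminescence 30 min after adding Caspase-Glo 3/7 reagent at room temperature.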

[6] = Caspase-3/7 induction in CHO-K1 cells by small molecules, qHTS cell viability counter screen (AID 1346979); note: nearly all actives have a fitted effect of over 35% in size
Summary of the method: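 Seeding: 1,500 CHO-K1 cells/well. Rest: 5hr, 37C. Treatment: compounds in DMSO, 16hr. Read: CellTiter-Fluor, 1hr, fluorescence.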

[7] = Caspase-3/7 induction in CHO-K1 cells by small molecules, qHTS assay (AID 1346980); note: nearly all actives have a fitted effect of over 15% in size
Summary of the method: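 Wild-type cells were seeded at 1,500 per well and settled 5 hr at 37 C, 5% CO2, then exposed to DMSO-dissolved compounds for 17 hr. Caspase-Glo 3/7 reagent was added, and luminescence was read after 30min at room temperature.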

[8] = Caspase-3/7 induction in HepG2 cells by small molecules, qHTS cell viability counter screen (AID 1346981); note: series mostly up to about 92 µM; nearly all actives have a fitted effect of over 30% in size
Summary of the method: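 Multiplexed with the caspase-3/7 assay: HepG2 cells, 16 hr compound treatment, CellTiter-Fluor viability detection by fluorescence.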

[9] = molecular target: Nuclear receptor subfamily 1 group I member 2 (Homo sapiens) (UniProt O75469); test: Human pregnane X receptor (PXR) small molecule agonists, qHTS assay (AID 1346982); note: nearly all actives have a fitted effect of over 35% in size
Nuclear receptor subfamily 1 group I member 2 (Homo sapiens), sequence (O75469 whole entry, looked up): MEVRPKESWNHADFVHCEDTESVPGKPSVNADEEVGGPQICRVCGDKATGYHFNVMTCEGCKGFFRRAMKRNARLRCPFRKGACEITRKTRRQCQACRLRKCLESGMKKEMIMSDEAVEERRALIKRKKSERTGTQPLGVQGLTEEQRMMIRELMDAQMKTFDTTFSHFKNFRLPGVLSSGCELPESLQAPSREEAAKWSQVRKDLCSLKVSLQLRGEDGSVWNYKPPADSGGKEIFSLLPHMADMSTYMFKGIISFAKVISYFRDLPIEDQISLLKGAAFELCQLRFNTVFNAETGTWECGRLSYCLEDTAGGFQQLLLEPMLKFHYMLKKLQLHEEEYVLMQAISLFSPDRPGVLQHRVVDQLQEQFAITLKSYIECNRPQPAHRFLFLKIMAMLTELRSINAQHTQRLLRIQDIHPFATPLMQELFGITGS
Summary of the method: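 We seeded PXR-Luc HepG2 cells in assay medium containing 5% charcoal-stripped FBS, added compounds 5 hr later, incubated 24 hr, and read luminescence with ONE-Glo reagent.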

[10] = molecular target: Cytochrome P450 2D6 (Homo sapiens) (UniProt P10635); test: Cytochrome P450 Family 2 Subfamily D Member 6 (CYP2D6) small molecule antagonists: luciferase reporter qHTS assay (AID 1671196); note: nearly all actives have a fitted effect of over 50% in size; note: potency is the fitted concentration of half-maximal effect
Cytochrome P450 2D6 (Homo sapiens), sequence (P10635 whole entry, looked up): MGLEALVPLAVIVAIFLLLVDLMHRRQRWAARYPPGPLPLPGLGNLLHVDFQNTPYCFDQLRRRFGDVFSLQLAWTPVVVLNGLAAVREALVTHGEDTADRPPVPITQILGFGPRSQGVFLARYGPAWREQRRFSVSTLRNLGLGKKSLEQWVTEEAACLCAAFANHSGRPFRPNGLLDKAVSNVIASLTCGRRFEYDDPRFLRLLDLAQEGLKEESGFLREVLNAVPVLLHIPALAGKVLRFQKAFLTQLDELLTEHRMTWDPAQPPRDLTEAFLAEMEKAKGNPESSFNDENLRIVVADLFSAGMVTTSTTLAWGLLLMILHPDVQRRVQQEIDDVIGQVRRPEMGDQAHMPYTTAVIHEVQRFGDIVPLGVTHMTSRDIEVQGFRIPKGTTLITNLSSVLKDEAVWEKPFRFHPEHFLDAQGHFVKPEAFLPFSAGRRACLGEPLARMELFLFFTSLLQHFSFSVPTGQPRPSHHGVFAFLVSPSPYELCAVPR
Summary of the method: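 Luminescence (RLU), read 20 min after detection reagent, indicated CYP2D6 conversion of proluciferin to luciferin during a 1 h NADPH-dependent reaction at room temperature.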

[11] = molecular target: Cytochrome P450 2C19 (Homo sapiens) (UniProt P33261); test: Cytochrome P450 Family 2 Subfamily C Member 19 (CYP2C19) small molecule antagonists: luciferase reporter qHTS assay (AID 1671197); note: nearly all actives have a fitted effect of over 65% in size; note: potency is the fitted concentration of half-maximal effect
Cytochrome P450 2C19 (Homo sapiens), sequence (P33261 whole entry, looked up): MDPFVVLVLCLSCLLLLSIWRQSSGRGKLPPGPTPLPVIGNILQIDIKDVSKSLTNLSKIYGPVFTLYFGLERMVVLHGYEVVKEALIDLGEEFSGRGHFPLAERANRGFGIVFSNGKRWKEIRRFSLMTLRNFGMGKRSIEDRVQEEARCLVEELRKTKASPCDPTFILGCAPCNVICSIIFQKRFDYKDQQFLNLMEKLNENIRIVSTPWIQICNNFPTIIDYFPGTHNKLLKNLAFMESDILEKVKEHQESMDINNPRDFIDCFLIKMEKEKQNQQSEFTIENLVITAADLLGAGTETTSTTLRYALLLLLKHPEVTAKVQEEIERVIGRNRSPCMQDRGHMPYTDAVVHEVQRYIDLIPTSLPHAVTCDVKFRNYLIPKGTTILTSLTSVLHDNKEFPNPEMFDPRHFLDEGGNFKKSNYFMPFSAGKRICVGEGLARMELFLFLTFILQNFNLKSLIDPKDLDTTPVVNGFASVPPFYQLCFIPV
Summary of the method: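 Inhibition of CYP2C19 was scored from loss of luminescence in a P450-Glo proluciferin substrate assay, NADPH-started and run 1 h at 37C, with ketoconazole as positive control.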

[12] = molecular target: Cytochrome P450 2C9 (Homo sapiens) (UniProt P11712); test: Cytochrome P450 Family 2 Subfamily C Member 9 (CYP2C9) small molecule antagonists: luciferase reporter qHTS assay (AID 1671198); note: nearly all actives have a fitted effect of over 50% in size; note: potency is the fitted concentration of half-maximal effect
Cytochrome P450 2C9 (Homo sapiens), sequence (P11712 whole entry, looked up): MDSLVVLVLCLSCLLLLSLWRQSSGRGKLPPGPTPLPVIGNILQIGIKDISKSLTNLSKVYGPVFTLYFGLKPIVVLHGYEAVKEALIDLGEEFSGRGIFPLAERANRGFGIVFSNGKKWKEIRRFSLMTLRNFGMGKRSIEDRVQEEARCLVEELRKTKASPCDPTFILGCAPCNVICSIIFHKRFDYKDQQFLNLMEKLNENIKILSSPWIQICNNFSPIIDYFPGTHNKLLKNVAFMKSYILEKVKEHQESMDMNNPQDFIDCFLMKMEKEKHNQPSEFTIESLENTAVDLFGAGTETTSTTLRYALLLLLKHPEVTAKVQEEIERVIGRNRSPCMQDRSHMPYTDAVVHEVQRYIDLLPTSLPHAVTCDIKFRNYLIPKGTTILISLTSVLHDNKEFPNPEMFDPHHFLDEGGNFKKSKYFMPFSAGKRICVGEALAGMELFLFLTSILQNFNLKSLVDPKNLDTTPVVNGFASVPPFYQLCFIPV
Summary of the method: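 CYP2C9 activity was measured with a P450-Glo proluciferin substrate. Enzyme–substrate mix was held with compound for 10 min at room temperature, then NADPH regeneration solution was added for 1 h at 37C. Luciferin product was read as luminescence.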

[13] = molecular target: Cytochrome P450 1A2 (Homo sapiens) (UniProt P05177); test: Cytochrome P450 Family 1 Subfamily A Member 2 (CYP1A2) small molecule antagonists: luciferase reporter qHTS assay (AID 1671199); note: nearly all actives have a fitted effect of over 50% in size; note: potency is the fitted concentration of half-maximal effect
Cytochrome P450 1A2 (Homo sapiens), sequence (P05177 whole entry, looked up): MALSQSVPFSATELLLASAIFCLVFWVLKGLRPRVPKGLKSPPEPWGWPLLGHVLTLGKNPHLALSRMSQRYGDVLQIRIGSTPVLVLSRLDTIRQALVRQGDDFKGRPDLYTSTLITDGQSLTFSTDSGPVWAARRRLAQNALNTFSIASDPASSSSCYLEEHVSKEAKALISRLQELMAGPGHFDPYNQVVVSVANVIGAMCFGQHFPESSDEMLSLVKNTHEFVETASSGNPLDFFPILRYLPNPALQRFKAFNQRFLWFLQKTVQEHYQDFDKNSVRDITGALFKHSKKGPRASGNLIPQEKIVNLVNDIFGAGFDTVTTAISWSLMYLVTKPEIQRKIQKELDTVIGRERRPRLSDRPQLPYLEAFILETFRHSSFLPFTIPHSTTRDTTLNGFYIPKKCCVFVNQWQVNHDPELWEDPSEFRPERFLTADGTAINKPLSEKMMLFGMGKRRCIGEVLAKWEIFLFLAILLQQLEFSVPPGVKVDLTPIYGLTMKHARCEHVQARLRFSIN
Summary of the method: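 CYP1A2 turnover of a luminogenic substrate was quantified after 1 h with NADPH regeneration at room temperature. Furafylline served as positive control.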

[14] = molecular target: Voltage-gated inwardly rectifying potassium channel KCNH2 (Homo sapiens) (UniProt Q12809); test: Human Ether-a-go-go-Related Gene (hERG) channel small molecule antagonists: fluorescence cell-based qHTS assay (AID 1671200)
Voltage-gated inwardly rectifying potassium channel KCNH2 (Homo sapiens), sequence (Q12809 whole entry, looked up): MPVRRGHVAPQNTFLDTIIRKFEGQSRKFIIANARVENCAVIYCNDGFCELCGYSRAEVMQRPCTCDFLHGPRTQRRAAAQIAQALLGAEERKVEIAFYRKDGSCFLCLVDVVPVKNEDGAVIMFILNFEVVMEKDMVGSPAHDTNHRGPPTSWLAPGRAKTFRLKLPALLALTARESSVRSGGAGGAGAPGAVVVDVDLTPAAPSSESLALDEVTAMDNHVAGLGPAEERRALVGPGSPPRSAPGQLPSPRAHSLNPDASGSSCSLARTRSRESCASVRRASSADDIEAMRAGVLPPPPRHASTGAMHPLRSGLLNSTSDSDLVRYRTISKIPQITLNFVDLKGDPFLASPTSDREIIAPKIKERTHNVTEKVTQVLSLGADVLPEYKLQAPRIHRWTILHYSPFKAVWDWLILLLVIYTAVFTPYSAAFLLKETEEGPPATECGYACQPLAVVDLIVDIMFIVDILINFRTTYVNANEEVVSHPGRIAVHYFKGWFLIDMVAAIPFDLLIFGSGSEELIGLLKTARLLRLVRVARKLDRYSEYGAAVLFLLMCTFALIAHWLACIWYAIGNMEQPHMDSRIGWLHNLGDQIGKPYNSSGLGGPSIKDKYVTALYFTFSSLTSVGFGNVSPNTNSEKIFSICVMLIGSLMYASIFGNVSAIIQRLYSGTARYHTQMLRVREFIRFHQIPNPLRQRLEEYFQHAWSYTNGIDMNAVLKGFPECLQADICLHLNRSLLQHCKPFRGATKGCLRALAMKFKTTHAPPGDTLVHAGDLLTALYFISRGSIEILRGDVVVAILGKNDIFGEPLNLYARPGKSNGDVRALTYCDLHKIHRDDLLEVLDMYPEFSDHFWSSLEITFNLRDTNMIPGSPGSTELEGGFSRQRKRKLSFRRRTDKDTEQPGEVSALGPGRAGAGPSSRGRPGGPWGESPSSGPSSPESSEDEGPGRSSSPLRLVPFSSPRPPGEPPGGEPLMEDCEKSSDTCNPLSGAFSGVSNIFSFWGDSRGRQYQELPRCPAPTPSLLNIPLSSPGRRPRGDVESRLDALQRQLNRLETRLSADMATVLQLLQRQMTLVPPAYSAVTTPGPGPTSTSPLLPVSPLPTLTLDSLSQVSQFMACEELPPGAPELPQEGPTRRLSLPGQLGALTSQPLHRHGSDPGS
Summary of the method: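 First, 1000 cells per well are seeded and cultured overnight at 37 C. Next, FluxOR II dye is loaded for 1 h at room temperature, protected from light. After 10 more minutes, stimulus is added and fluorescence is read.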

[15] = molecular target: Cytochrome P450 3A4 (Homo sapiens) (UniProt P08684); test: Cytochrome P450 Family 3 Subfamily A Member 4 (CYP3A4) small molecule antagonists: luciferase reporter qHTS assay (AID 1671201)
Cytochrome P450 3A4 (Homo sapiens), sequence (P08684 whole entry, looked up): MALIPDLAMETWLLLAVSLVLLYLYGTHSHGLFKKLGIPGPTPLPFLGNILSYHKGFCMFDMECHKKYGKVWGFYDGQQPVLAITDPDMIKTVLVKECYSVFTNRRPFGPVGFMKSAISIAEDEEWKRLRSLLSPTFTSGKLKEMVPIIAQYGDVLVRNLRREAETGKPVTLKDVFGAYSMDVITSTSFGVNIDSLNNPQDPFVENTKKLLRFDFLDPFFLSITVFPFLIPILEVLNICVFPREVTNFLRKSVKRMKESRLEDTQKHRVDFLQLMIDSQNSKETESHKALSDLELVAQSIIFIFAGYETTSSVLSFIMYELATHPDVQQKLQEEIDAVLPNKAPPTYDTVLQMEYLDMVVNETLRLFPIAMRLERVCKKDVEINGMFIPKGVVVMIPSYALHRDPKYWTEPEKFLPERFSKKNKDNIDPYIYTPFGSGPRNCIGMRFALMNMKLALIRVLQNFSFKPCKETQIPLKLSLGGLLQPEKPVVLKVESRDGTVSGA
Summary of the method: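 Enzyme and proluciferin substrate are mixed with test chemicals for 10 min, then NADPH regeneration system drives turnover for 1 h at room temperature. A detection reagent halts the reaction; luminescence after 20 min gives relative activity.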

[16] = molecular target: Thyrotropin-releasing hormone receptor (Homo sapiens) (UniProt P34981); test: qHTS assay to identify small molecule agonists of the thyrotropin-releasing hormone receptor (TRHR) signaling pathway (AID 1346891; calls by dose curve;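 note: HEK293 cells expressing TRHR with calcium dye readout; series mostly up to about 58 µM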)
Summary of the method: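 Kinetic fluorescence (3 min, 1 s intervals) reported intracellular calcium after compound transfer onto TRHR-Hek293 cells pre-loaded with dye for 2 h at 37 °C.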

[17] = molecular target: Nuclear receptor subfamily 1 group I member 2 (Rattus norvegicus) (UniProt Q9R1A7); test: Rat pregnane X receptor (rPXR) activation by small molecules, qHTS assay (AID 1346983); settings: rPXR luciferase reporter cells, One-Glo luminescence, 24 h; stronger effect = higher value; note: nearly all actives have a fitted effect of over 20% in size
Nuclear receptor subfamily 1 group I member 2 (Rattus norvegicus), sequence (Q9R1A7 whole entry, looked up): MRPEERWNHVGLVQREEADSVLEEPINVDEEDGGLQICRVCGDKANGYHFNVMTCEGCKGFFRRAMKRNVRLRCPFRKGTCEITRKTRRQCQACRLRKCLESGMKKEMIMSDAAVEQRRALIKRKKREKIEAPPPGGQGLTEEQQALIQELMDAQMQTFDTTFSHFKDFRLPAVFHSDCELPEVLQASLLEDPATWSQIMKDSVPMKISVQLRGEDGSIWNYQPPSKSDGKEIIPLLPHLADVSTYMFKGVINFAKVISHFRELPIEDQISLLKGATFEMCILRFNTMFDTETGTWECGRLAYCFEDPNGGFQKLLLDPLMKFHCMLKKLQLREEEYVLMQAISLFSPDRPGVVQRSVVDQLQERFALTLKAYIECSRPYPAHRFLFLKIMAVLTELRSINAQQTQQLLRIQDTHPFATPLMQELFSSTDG
Summary of the method: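 Cell-based rPXR luciferase reporter assay, 2,000 cells per well, rested 5hr at 37 C before compound addition in DMSO, then 24 hr at 37 C. One-Glo reagent was added and luminescence read after 30 min at room temperature.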

[18] = molecular target: Nuclear receptor subfamily 1 group I member 2 (Homo sapiens) (UniProt O75469); test: Human pregnane X receptor (PXR) activation by small molecules, qHTS assay (AID 1346985); note: nearly all actives have a fitted effect of over 40% in size
Summary of the method: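 DPX-2 cells (HepG2 co-transfected with a PXR response element and a CYP3A4-promoter luciferase construct) were seeded at 2,000 per well, rested 5 hr at 37C, then exposed to DMSO-dissolved compounds for 24 hr. Activation was read as luciferase luminescence.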

[19] = molecular target: Nuclear receptor subfamily 1 group I member 2 (Homo sapiens) (UniProt O75469); test: CYP3A4 induction through human pregnane X receptor (PXR) by small molecules, qHTS assay (AID 1346984); note: nearly all actives have a fitted effect of over 40% in size
Summary of the method: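 qHTS, concentration-response format: HepG2 DPX-2 line, PXR/CYP3A4-luc. Exposure 24 h, 37C. Substrate Luciferin-IPA 3uM final, 3 h. Detection One-Glo, 30 min RT.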
% is set by controls: 0 for no effect and ±100 for the full control effect.

CN(C)CCCCl
inactive: outcome [1] | outcome [2] | outcome [3] | outcome [4] | outcome [5] | Potency [6] | outcome [7] | outcome [8] | Potency [9] | Potency [10] | Potency [11] | Potency [12] | Potency [13] | Potency [14]

Cc1c(N)cccc1Cl
inactive: outcome [1] | outcome [2] | outcome [3] | outcome [4] | outcome [5] | Potency [6] | outcome [7] | outcome [8] | Potency [9] | Potency [11] | Potency [14] | Potency [15]
active: Potency [13] 11.3 µM

ONc1ccccc1
active: Potency [11] 88.5 µM | Potency [13] 14 µM
inactive: outcome [1] | outcome [2] | outcome [3] | outcome [5] | Potency [6] | outcome [7] | outcome [8] | Potency [10] | Potency [14] | Potency [15]

CC1=C(C(=O)O)N2C(=O)[C@@H](NC(=O)[C@H](N)c3ccccc3)[C@H]2SC1
inactive: outcome [1] | outcome [2] | outcome [3] | outcome [16] | outcome [4] | Potency [6] | outcome [7] | outcome [8] | Potency [9] | max activation [17] -2.36% | Potency [18]

CC1(C)O[C@H]2CC(=O)OC[C@]23[C@H]2CC[C@@]4(C)[C@H](c5ccoc5)OC(=O)[C@H]5O[C@]54[C@]2(C)C(=O)C[C@@H]13
inactive: outcome [1] | outcome [2] | outcome [3] | outcome [4] | outcome [5] | Potency [6] | outcome [7] | outcome [8] | Potency [9] | max activation [17] 5.81% | Potency [19] | Potency [18] | Potency [10] | Potency [11] | Potency [12] | Potency [14]

C#CCN[C@@H]1CCc2ccccc21
inactive: outcome [1] | outcome [2] | outcome [16] | outcome [4] | outcome [5] | Potency [6] | outcome [7] | outcome [8] | Potency [9] | max activation [17] -3.04% | Potency [19] | Potency [18] | Potency [11] | Potency [12] | Potency [14] | Potency [15]
active: Potency [10] 27.5 µM | Potency [13] 5.12 µM

CC(S)C(C)S (stereo not given)
inactive: outcome [1] | outcome [2] | outcome [3] | outcome [4] | outcome [5] | Potency [6] | outcome [7] | outcome [8] | Potency [9] | Potency [10] | Potency [11] | Potency [12] | Potency [14]

CCCCOCCOC(=O)COc1ccc(Cl)cc1Cl
inactive: outcome [1] | outcome [2] | outcome [3] | outcome [16] | outcome [4] | outcome [5] | outcome [7] | outcome [8] | Potency [9] | Potency [10] | Potency [14] | Potency [15]
active: Potency [11] 79.6 µM | Potency [13] 20 µM

Cn1nnc2c(C(N)=O)ncn2c1=O
inactive: outcome [1] | outcome [2] | outcome [3] | outcome [4] | outcome [5] | Potency [6] | outcome [7] | outcome [8] | Potency [9] | max activation [17] -4.63% | Potency [19] | Potency [18] | Potency [10] | Potency [11] | Potency [12] | Potency [14] | Potency [15]

CCCCSCCCC
active: Potency [11] 79.6 µM | Potency [12] 63.3 µM
inactive: outcome [1] | outcome [2] | outcome [3] | outcome [4] | outcome [5] | Potency [6] | outcome [7] | outcome [8] | Potency [9] | Potency [10] | Potency [14] | Potency [15]

Cn1c(=O)c2c(ncn2CCO)n(C)c1=O
inactive: outcome [1] | outcome [2] | outcome [3] | outcome [5] | Potency [6] | outcome [7] | outcome [8] | Potency [9] | Potency [10] | Potency [12] | Potency [14] | Potency [15]

O=C(Cl)c1ccccc1[N+](=O)[O-]
active: Potency [11] 72.7 µM
inactive: outcome [1] | outcome [2] | outcome [3] | outcome [4] | outcome [5] | Potency [6] | outcome [7] | outcome [8] | Potency [9] | Potency [12] | Potency [14] | Potency [15]

CC(=O)OC1CCCCC1C(C)(C)C (stereo not given)
inactive: outcome [1] | outcome [2] | outcome [3] | outcome [5] | Potency [6] | outcome [7] | outcome [8] | Potency [9] | Potency [10] | Potency [11] | Potency [12] | Potency [13] | Potency [14] | Potency [15]

O=C1NC(c2ccccc2)(c2ccccc2)C(=O)N1COP(=O)(O)O
inactive: outcome [1] | outcome [2] | outcome [3] | outcome [16] | outcome [5] | Potency [6] | outcome [7] | outcome [8] | Potency [9] | Potency [10] | Potency [11] | Potency [12] | Potency [13] | Potency [14] | Potency [15]

CC(CO)(CO)CO
active: Potency [10] 28.6 µM
inactive: outcome [1] | outcome [2] | outcome [3] | outcome [16] | outcome [5] | Potency [6] | outcome [7] | outcome [8] | Potency [9] | Potency [11] | Potency [12] | Potency [14] | Potency [15]
